Screening results from PubChem.
aSyn 5UTR act: Activators working through SNCA 5'UTR binding (MLPCN); AID 1814; activity score, % (tested at 7.5 µM), hits read low; 300,000 tested, 7.1% active; alpha-synuclein 5'UTR reporter, activators screen; in the data active = activity score below about -60%
Active calls of the source: *. Only a sample is shown.

SMILES	aSyn 5UTR act
CC(C)N(Cc1cn[nH]c1-c1ccc(-c2ccccc2)cc1)Cc1nccn1C	-105.8*
Cc1ccc(NC(=O)c2cccnc2)cc1C	-104.4*
O=C(NC(=S)Nc1ncccn1)c1ccccc1Cl	-181.2*
CC1(C(=O)Nc2nc3ccccc3s2)CC1(Br)Br (stereo unspecified)	-117.9*
Cn1c(SCC(=O)c2ccccc2)nnc1-c1cccc(N)c1	-62.0*
O=C(NCCc1ccccc1)C1CCN(C(=O)Nc2ccccc2)CC1	-66.1*
Cc1ccc2oc(=O)n(CCCOc3ccccc3)c2c1	-68.5*
CCS(=O)(=O)c1ccc2oc(Nc3cccc(OC)c3)nc2c1	-144.9*
O=C(NC(=S)Nc1ccc(O)cc1)c1ccccc1Cl	-160.8*
c1ccc(OCc2nc(-c3ccncc3)no2)cc1	-81.8*
O=C(/C=C/Nc1ccc(Oc2ccccc2Cl)cc1)c1ccco1	-183.8*
COc1ccc(NC2CC(=O)N(C(C)C)C2=O)cc1 (stereo unspecified)	-150.2*
Nc1ccc(-c2nc3ncccc3o2)c(Cl)c1	-103.8*
Cc1cccc(N=C2NN=C(c3ccccc3F)CS2)c1C	-101.7*
Cc1ccc(C(=O)NCCSC(C)(C)C)cc1[N+](=O)[O-]	-118.9*
CCc1nc(SCC#N)c(C#N)cc1C	68.5
O=C1C(Nc2ccccc2)=C2CCCC=C2N1c1ccccc1	-163.2*
Cc1cccc(NC(=S)Nc2ccccn2)c1	-71.2*
Cn1cc(/C=C2/SC(=O)N(c3ccccc3)C2=O)c2ccccc21	-221.4*
Cc1ccccc1OCCNC(=O)c1ccc2ccccc2n1	-148.7*
CC(C)(C)c1nnc(N/N=C/c2ccccc2O)n(N)c1=O	110.0
Cc1csc2nc(CCNS(=O)(=O)c3cccs3)cn12	-141.1*
O=C(c1ccccc1)N1C(=O)C(c2ccccc2)Oc2ccccc21 (stereo unspecified)	81.7
CCN=c1scc(C)n1/N=C/c1ccsc1	-226.0*
Cc1cc(NC(=O)c2ccc3c(c2)OCCO3)no1	61.8
SMILES	aSyn 5UTR act
CC(C)(C)C(=O)Nc1nnc(SCc2ccc(F)cc2)s1	-81.8*
O=C1C(CSCc2ccccc2)NC(=S)N1c1ccccc1 (stereo unspecified)	-67.8*
O=C(Nc1nc(-c2cc(Cl)sc2Cl)cs1)c1ccccc1	-85.1*
CC(=O)Nc1ccc(Nc2nc(C)c([N+](=O)[O-])c(Nc3ccccc3)n2)cc1	58.1
CC(C)(C)c1ccc(OCc2ccc(C(=O)NCc3cccnc3)o2)cc1	-133.1*
Cc1nc(NC(=O)c2cccc(-c3cc4ccccc4oc3=O)c2)ccc1Br	-81.4*
COc1ccccc1Nc1nc(NCC(C)C)nc(N)c1[N+](=O)[O-]	77.3
Cc1cc(C(=O)CSc2n[nH]c(N)n2)c(C)n1-c1ccccc1	-111.0*
O=C1CSc2ccc(C(=O)NCCC3=CCCCC3)cc2N1	-103.6*
O=C(Nc1nnc(-c2ccccc2Cl)o1)c1cccnc1	-94.2*
CC1=C/C(=N\NC(=S)NCCc2ccccc2)CC(C)(C)C1	-80.3*
CN1N=C2c3ccccc3CCC2C1c1ccc(C(F)(F)F)cc1 (stereo unspecified)	-71.6*
NS(=O)(=O)c1ccc(N=Nc2ccc(O)c3ncccc23)cc1	63.7
Cc1ccccc1-n1c(C)nnc1SCc1nc2ccccc2s1	-250.0*
O=C(Nc1cnc2sccn2c1=O)c1ccccc1Cl	-180.0*
Cc1nnc(SCC(=O)NC(=O)Nc2ccc3c(c2)OCCO3)n1N	-113.8*
Cc1ccsc1C1Nc2ccccc2-c2nc3ccccc3n21 (stereo unspecified)	-169.1*
COc1cccc(C(=O)Nc2nc3c(c(=O)[nH]2)CCCC3)c1	-96.7*
CC(C)CCNC(=O)C(=O)NC1CCCC1	-134.4*
Cc1cc(C)nc(Nc2nc3ccccc3[nH]2)n1	-109.1*
COc1ccc(/C=C/C(=O)c2cc(F)ccc2OC(=O)c2ccccc2C)cc1OC	82.1
CC(=O)C1C(=O)c2c(cccc2[N+](=O)[O-])C1=Nc1ccccc1C (stereo unspecified)	-73.1*
Cn1nc(C(=O)NC2CCCCC2)c2c1-c1ccccc1SC2	-98.0*
CC1CCc2nc(/C(C#N)=C/c3ccncc3)sc2C1 (stereo unspecified)	-113.6*
O=C(Nc1ccc2c(c1)OCCO2)c1cccc(C(=O)Nc2ccc3c(c2)OCCO3)c1	-148.2*
SMILES	aSyn 5UTR act
Cc1ccccc1Cn1nnc(C(=O)Nc2ccc3c(c2)OCCO3)c1N	-108.8*
CCC(=O)Nc1cccc(NC(=O)c2ccc(Br)cc2)c1	-116.7*
O=C(CCCc1ccccc1)N1CCN(C2CCCCC2)CC1	-115.3*
CCNC(=S)NNC(=O)c1cc(-c2cccc(OCC)c2)nc2ccccc12	-89.0*
Cc1ccc(N=Nc2cc(C)ccc2O)c(C)c1	-214.9*
Cc1occc1C(=O)N=Nc1c(O)n(C)c2ccccc12	-246.8*
COc1ccc2c(=O)c3ccccc3oc2c1	-146.8*
CC(=O)Nc1ccccc1C(=O)C(=O)Nc1ccc(F)c(Cl)c1	-123.1*
COCCn1c(C)cc(C(=O)COC(=O)c2ccc3ncsc3c2)c1C	-150.8*
COc1ccc(CCn2c(=N)c(C(=O)NC3CCCC3)cc3c(=O)n4ccccc4nc32)cc1OC	-61.9*
Cc1ccc(CC(=O)Nc2ncc([N+](=O)[O-])s2)cc1	-136.3*
CC(=O)Nc1nnc(COc2ccc(Cl)cc2)s1	-108.6*
COc1cc(C(=O)Nc2cc(-c3nc4cc(C)ccc4o3)ccc2C)cc(OC)c1OC	-129.1*
Oc1ccc(Br)cc1C=Nc1cccn2cc(-c3ccccc3)nc12	-80.4*
O=C(Cc1ccccn1)c1ccc(Cl)cc1	-164.2*
Cc1c(-c2nc(N)nc(Nc3ccccc3)n2)oc2ccccc12	-134.4*
O=C1NC(=O)/C(=C/c2ccc(O)cc2)S1	-91.5*
O=C(O)c1ccc(/C=N/Nc2cccc(C(F)(F)F)c2)cc1	-136.7*
Cc1noc(NC(=O)c2ccc(Cl)cc2)c1Cl	-69.8*
COc1ccccc1C(=O)Nc1cc(-c2ccc(C)cc2)no1	-177.7*
COc1ccc(NC(=O)c2cc3ccccc3o2)cc1	-152.1*
COc1ccc(OCC(=O)Nc2nc3ccccc3[nH]2)cc1	-122.6*
CCc1ccc(-c2cn3c(n2)SCC3)cc1	-99.0*
Cc1c(Br)c(C(=O)N2CCc3ccccc32)nn1C	-126.8*
COc1ccc(/C=C2\N=C(SC)N(c3ccccc3OC)C2=O)cc1	-66.3*
SMILES	aSyn 5UTR act
O=C(COn1nnc2ccccc21)N1CCN(Cc2ccccc2)CC1	-65.7*
O=C(NCCc1ccccc1)/C(=N\O)c1ccccc1	-106.7*
COc1ccc(CN=C2Nc3ccccc3CS2)cc1	-84.7*
O=C(Nc1ccc2nc3ccccc3nc2c1)c1ccccc1	-96.6*
Cc1cccc(C(=O)Nc2ccc(C(=O)/C=C/c3cccnc3)cc2)c1	-98.3*
CCN(CC)c1ccc(NC(=O)CCCCC(=O)Nc2ccc(N(CC)CC)cc2)cc1	62.8
COC(=O)Nc1nc2c(C)cccc2s1	-92.5*
CCOC(=O)CN1C(=O)S/C(=C/c2ccc3c(c2)n(C)c(=O)n3C)C1=O	-154.8*
CCCNC(=O)C1CC(=O)N(c2ccc(OCc3ccc(F)cc3)cc2)C1 (stereo unspecified)	-92.1*
Cc1ccc(C2Cc3cc(O)c(O)cc3CN2)cc1 (stereo unspecified)	89.0
COc1ccc(-c2nnc(SCc3ccccn3)n2C)cc1	-66.8*
CCCc1nc2oc3ccccc3c(=O)c2c(=O)n1-c1ccccc1	-153.3*
Cc1ccccc1OCC(=O)O/N=C(\N)Cc1cccs1	-62.7*
Cc1ccc(NC(=O)Nc2cccc(F)c2)nc1	-176.4*
